Consider 60 molecules from PubChem BioAssay AID652154 (Broad Institute, 2013).

Among all 360,000 compounds or so, about 4,200 (1.2%) were called active. For the sample, actives were picked, then their nearest neighbours and some compounds at random. Unmarked numbers belong to inactive results.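 Rule for the calls: active = mean replicate inhibition at least 60% with every replicate also reaching 60%; inconclusive = only one of the two criteria is met; inactive = mean below 60% and not all replicates reaching 60%.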

The test in a line: PAX8 transcriptional activity inhibition in RMG-I – RMG-I cells, luciferase, single concentration, primary screen (AID 652154).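 Note: luciferase light reporting Pax8 driven TPO promoter activity; plate controls were median of neutral control wells for no effect and mitoxantrone controls for full effect.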 As to conditions: RMG-I TPO-luciferase reporter, SteadyGlo, 24 h; at 12.6 µM; active compounds read high.
Broadly, the inhibition is the change of the read-out against control, counted positive when it falls. For the molecule `O=C(Nc1ccccc1F)N1[C@H](CO)[C@H]2c3ccccc3NC[C@H]21`, the inhibition was -4.34%.

As for `CN1CCN(C(=O)C[C@@H]2CC[C@@H]3[C@H](COC[C@@H](O)CN3Cc3cccc(F)c3)O2)CC1`, the inhibition was -11.1%.

As for `O=C(c1cccnc1)N1CC[C@@H]2[C@@H](CO)Nc3ccc(-c4ccccc4)cc3[C@@H]21`, the inhibition is 1.4%.

For `CSc1nnc(NC(=O)c2nc(S(=O)(=O)Cc3ccc(C)cc3)ncc2Cl)s1`, the inhibition is 54.7%.

As to `COc1ccccc1C#Cc1ccc2c(c1)O[C@H](CN(C)Cc1cccnc1)[C@@H](C)CN([C@H](C)CO)S2(=O)=O`, the inhibition was 70% (active).

Turning to `C[C@H](O)C#Cc1ccc2c(c1)O[C@H](CN(C)Cc1cncnc1)[C@H](C)CN([C@@H](C)CO)S2(=O)=O`, the inhibition is 19.4%.

Regarding `S=c1[nH]nc(-c2cccs2)n1/N=C/c1cn(-c2ccccc2)nc1-c1ccc(Cl)cc1`, the inhibition is 3.55%.

In the case of `COCCNC(=O)C[C@H]1CC[C@H](NS(=O)(=O)c2ccc(C)cc2)[C@@H](CO)O1`, the inhibition was -3.36%.

For `C[C@H](CO)N1C[C@H](C)[C@@H](CN(C)Cc2ccc(Cl)c(Cl)c2)Oc2ccc(NC(=O)Nc3ccc(C(F)(F)F)cc3)cc2CC1=O`, the inhibition is 99.1% (active).

Regarding `C[C@@H]1CN([C@H](C)CO)C(=O)c2cccc(NC(=O)CCCCCC(=O)Nc3ccccc3N)c2O[C@H]1CN(C)Cc1ccc(Oc2ccccc2)cc1`, the inhibition is 71.9% (active).

For `O=C(C[C@@H]1C=C[C@@H](NC(=O)c2cccnc2)[C@H](CO)O1)NCc1ccncn1`, the inhibition was 2.15%.

Turning to `Cc1ccc(-c2csc(NC(=O)C3=COCCO3)n2)cc1C`, the inhibition was -109%.

Regarding `C[C@H]1CN([C@@H](C)CO)C(=O)c2cccc(NS(=O)(=O)c3ccc(Cl)cc3)c2O[C@H]1CN(C)Cc1ccc2c(c1)OCO2`, the inhibition is 4.78%.

As for `C[C@@H]1CCCCO[C@@H](CN(C)Cc2ccccc2)[C@H](C)CN([C@H](C)CO)C(=O)c2cc(NS(=O)(=O)c3cccs3)ccc2O1`, the inhibition is 6.46%.

In the case of `CC(=O)Nc1ccc(C=CC(=O)c2ccc([N+](=O)[O-])cc2)cc1`, the inhibition is 15.2%.

`CC(C)NC(=O)N1[C@H](CO)[C@@H]2c3ccccc3N(C(=O)c3ccccc3F)C[C@@H]21`: the inhibition is -9.8%.

Consider `C[C@@H]1CCCCO[C@H](CN(C)Cc2ccc(C(F)(F)F)cc2)[C@H](C)CN([C@H](C)CO)C(=O)c2cc(NC(=O)Nc3ccc(F)cc3)ccc2O1`, for which the inhibition is 92.5% (active).

For the molecule `Cc1ccc(/C=N/NC(=O)CSc2nc3ccccc3o2)cc1`, the inhibition was -83%.

Turning to `O=C(C[C@H]1CC[C@@H](NC(=O)Nc2ccc(C(F)(F)F)cc2)[C@H](CO)O1)NCc1cc(F)cc(F)c1`, the inhibition was -5.75%.

With `O=C(Nc1cccc(NC(=O)c2ccccc2[N+](=O)[O-])c1)c1ccccc1Cl`, the inhibition is -26.3%.

`CCCN(C)C[C@H]1Oc2cc(C#CCC3CCCC3)ccc2S(=O)(=O)N([C@@H](C)CO)C[C@@H]1C`: the inhibition was 2%.

`CCS(=O)(=O)Nc1ccc2c(c1)C(=O)N(C)[C@@H]1CC[C@@H](CC(=O)N3CCCCC3)O[C@H]1CO2`: the inhibition is -5.14%.

As for `CCCCCCCCn1c2c(c(=N)c3c1CCC3)CCCC2`, the inhibition was 96.6% (active).

In the case of `Cc1ccc(S(=O)(=O)N(C)C[C@@H]2OCCCC[C@@H](C)Oc3ccc(NS(=O)(=O)c4ccc(F)cc4)cc3C(=O)N([C@H](C)CO)C[C@H]2C)cc1`, the inhibition is 65.5% (active).

As to `O=c1ccc2c(-c3ccccc3S(=O)(=O)O)c3ccc(O)c(O)c3oc-2c1O`, the inhibition was 65.9% (active).

In the case of `Cc1ccc2nc(-c3ccc(Br)cc3)cn2c1`, the inhibition was 92.9% (active).

Regarding `COc1ccc(CNC(=O)CCCn2nc(C)c([N+](=O)[O-])c2C)cc1`, the inhibition is 2.46%.

In the case of `COc1ccccc1CNC(=O)C[C@H]1CC[C@@H](NC(=O)CN(C)C)[C@@H](CO)O1`, the inhibition was -11.2%.

For the molecule `C[C@@H]1CN([C@@H](C)CO)C(=O)c2cc(NS(=O)(=O)c3cccs3)ccc2O[C@@H](C)CCCCO[C@@H]1CN(C)C(=O)NC1CCCCC1`, the inhibition was 1.62%.

`Cc1ccccc1-c1ccc([C@@H]2[C@@H](CO)N3CCCCN(C(=O)Nc4cccc(F)c4)C[C@H]23)cc1`: the inhibition was 10.4%.

As to `O=C(NCC1CC1)[C@@H]1[C@@H](CO)[C@@H]2Cn3c(ccc(C4=CCCC4)c3=O)[C@H]1N2CCC(F)(F)F`, the inhibition was -4.22%.

Turning to `Cc1cc(C)n2nc(CNS(=O)(=O)c3c(F)c(F)c(F)c(F)c3F)nc2n1`, the inhibition is 85.5% (active).

For `COc1cccc(/C=N/Nc2cc(C)nc(-c3ccccc3O)n2)c1O`, the inhibition is 90.5% (active).

Consider `C[C@@H]1CN([C@@H](C)CO)C(=O)Cc2cc(NC(=O)Nc3ccc(C(F)(F)F)cc3)ccc2O[C@H]1CN(C)Cc1ccc(C(=O)O)cc1`, for which the inhibition is -5.6%.

On to `O=C(c1cccnc1)N1CC[C@H]2[C@H](CO)Nc3ccc(-c4ccc(F)cc4)cc3[C@H]21`, for which the inhibition is 1.77%.

`C[C@@H]1CCCCO[C@H](CN(C)Cc2ccc(Cl)c(Cl)c2)[C@@H](C)CN([C@@H](C)CO)C(=O)c2cc(NC(=O)Nc3ccccc3)ccc2O1`: the inhibition is 93.9% (active).

In the case of `COCC(=O)Nc1ccc2c(c1)C(=O)N(C)C[C@@H](OC)[C@@H](C)CN(C(=O)c1ccccc1)[C@@H](C)CO2`, the inhibition is -10.2%.

Regarding `CC(C)NC(=O)N[C@@H]1CC[C@H](CCn2cc(-c3ccccc3)nn2)O[C@H]1CO`, the inhibition is -6.01%.

Regarding `COc1ccc(NC(=O)N[C@H]2CC[C@H](CCn3cc(-c4ccccc4F)nn3)O[C@H]2CO)cc1`, the inhibition was -4.51%.

For `CN(c1ccccc1)S(=O)(=O)c1cc(C(=O)OCC(=O)N2CCN(C(=O)c3ccco3)CC2)ccc1Cl`, the inhibition is 80.9% (active).

Turning to `COc1ccc(CN(C)C[C@@H]2OCCCC[C@@H](C)Oc3ccc(NS(=O)(=O)c4ccc(F)cc4)cc3C(=O)N([C@@H](C)CO)C[C@H]2C)cc1`, the inhibition was -7.37%.

In the case of `O=C(CCOc1ccccc1)NCc1ccccc1`, the inhibition was -18.5%.

For `O=C(CN1CCOCC1)N1CCCCN2[C@@H](CO)[C@H](c3ccc(/C=C/c4ccccc4)cc3)[C@@H]2C1`, the inhibition is -11.5%.

As to `CC(=O)N1CC[C@@H]2[C@@H](CO)N(C)c3ccc(-c4ccc(C#N)cc4)cc3[C@@H]21`, the inhibition was -6.97%.

Regarding `CC=Cc1ccc2n(c1=O)C[C@@H]1[C@@H](CO)[C@H](C(=O)N[C@@H](C)c3ccccc3)[C@H]2N1Cc1ccncc1` (mixture of isomers), the inhibition is -0.758%.

Regarding `C[C@H](CO)N1C[C@H](C)[C@H](CN(C)Cc2ccc(Oc3ccccc3)cc2)Oc2c(NC(=O)CCCCCC(=O)Nc3ccccc3N)cccc2C1=O`, the inhibition is 9.67%.

Regarding `COC(=O)[C@@]1(Cc2ccc(F)cc2)[C@H]2c3cc(C(=O)N4CCCC4)n(C[C@H](O)CO)c3C[C@H]2CN1C(=O)c1ccccc1`, the inhibition is 0.0525%.

In the case of `CCCNC(=O)Nc1ccc2c(c1)C(=O)N(C)[C@@H]1CC[C@@H](CC(=O)NC)O[C@H]1CO2`, the inhibition is -19.9%.

`CC(/C=N/NC(=O)c1cc(-c2ccc3ccccc3c2)n[nH]1)=C\c1ccco1`: the inhibition is -6.24%.

Regarding `C[C@@H]1ON(C)[C@H]2C[C@H]3c4cc(N5CCOCC5)ccc4CCN3C[C@@H]12`, the inhibition is -4.88%.

As to `CC1CCN(c2nc3c(c(=O)[nH]c(=O)n3C)n2CCCc2ccccc2)CC1`, the inhibition was -19.2%.

As to `COc1ccc(CN(C)C[C@H]2Oc3c(NS(=O)(=O)c4ccc(Cl)cc4)cccc3C(=O)N([C@H](C)CO)C[C@H]2C)cc1`, the inhibition was 5.03%.

With `C[C@H]1CCCCO[C@@H](CN(C)Cc2ccc3c(c2)OCO3)[C@@H](C)CN([C@@H](C)CO)C(=O)c2cc(NC(=O)c3ccccc3)ccc2O1`, the inhibition was 10.2%.

With `O=C(c1ccncc1)N1CC(=O)N2[C@H](CO)[C@@H](c3ccc(-c4cccnc4)cc3)[C@H]2C1`, the inhibition was 7.54%.

As to `CC(C)NC(=O)Nc1ccc2c(c1)C(=O)N([C@@H](C)CO)C[C@@H](C)[C@H](CN(C)Cc1ccc(C(=O)O)cc1)O2`, the inhibition was -28.1%.

Consider `COc1ccnc(Oc2ccccc2)n1`, for which the inhibition is -3.33%.

For `O=C(Cn1cnc2ccccc2c1=O)NNC(=O)c1ccccc1F`, the inhibition is 0.953%.

On to `O=C(Nc1c(Cl)c(C2CC2)nn1-c1ccccc1)C(Cl)(Cl)Cl`, for which the inhibition was 12.8%.

Consider `COc1cc(/C=N/Nc2ccc(C)cc2)cc(Br)c1O`, for which the inhibition is -15%.

With `Cc1ccc(S(=O)(=O)N(C)C[C@H]2OCCCC[C@H](C)Oc3ccc(N(C)C)cc3C(=O)N([C@H](C)CO)C[C@@H]2C)cc1`, the inhibition was 32%.
